{
  "source": "paper PMC5540273",
  "about": "(PLoS ONE, 2017);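 note: KINOMEscan kinase panel screen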",
  "data": [
    {"test_system": "MST4", "details": "concentration: 1 μM,replicates: in singlicate; n = 1", "units": {"%Inh": "%"}, "values": [
      {"smiles": "CCCC(=O)Nc1n[nH]c2ncccc12", "note": "[SB-601436]", "%Inh": 0},
      {"smiles": "CC(C)S(=O)(=O)N1CCN(Cc2ccc3c(c2)nc(NC(=O)c2ccsc2)n3C[C@H](O)c2ccccc2)CC1", "note": "[GW635815]", "%Inh": 0},
      {"smiles": "Cn1ccc2ncnc(Oc3ccc(NC(=O)Nc4cncc(C(F)(F)F)c4)c(Cl)c3)c21", "%Inh": 0},
      {"smiles": "CN(c1ccc2c(c1)nc(NCc1ccc(F)cc1)n2C)c1ccnc(Nc2ccc(CS(C)(=O)=O)cc2)n1.Cl", "note": "[GW813244]", "%Inh": 3},
      {"smiles": "C[C@@H](Oc1cc(-n2cnc3ccc(-c4ccncc4)cc32)sc1C(N)=O)c1ccccc1Cl", "note": "[GSK483724]", "%Inh": 0},
      {"smiles": "C[C@@H]1CNc2c(sc3ccc4nc(-c5ccncc5)ccc4c23)C(=O)N1", "%Inh": 0},
      {"smiles": "COc1cc(Nc2nccc(N3CCC(NC(=O)c4cccc(C#N)c4)C3)n2)cc(OC)c1OC", "note": "(stereo not shown) [GSK1379751]", "%Inh": 0},
      {"smiles": "Cn1ccc2ncnc(Oc3ccc(NC(=O)Nc4ccnc(C(F)(F)F)c4)c(Cl)c3)c21", "%Inh": 0},
      {"smiles": "Cn1cc(-c2cccc3c(N)c(C(N)=O)nnc23)cn1", "%Inh": 40},
      {"smiles": "CC(=O)Nc1nc2cnc(Nc3cc(NC(=O)c4cccc(CC(C)(C)C#N)c4)ccc3C)nc2s1", "%Inh": 0},
      {"smiles": "COc1cccc(CNC(=O)NC2CCN(c3ccnc(Nc4cc(OC)c(OC)c(OC)c4)n3)C2)c1", "note": "(stereo not shown) [GSK1379765]", "%Inh": 0},
      {"smiles": "O=C(Nc1cccc(C(F)(F)F)c1)c1cccc(Oc2ccc3nccn3n2)c1", "%Inh": 28},
      {"smiles": "OCCn1cc(-c2cnc3nnn(Cc4ccc5ncccc5c4)c3n2)cn1", "%Inh": 0},
      {"smiles": "Cc1cccc(-c2nc(Nc3ccncc3)c3sccc3n2)n1", "note": "[GW869641]", "%Inh": 40},
      {"smiles": "CS(=O)(=O)Nc1ccc(-c2ccnc3[nH]ccc23)cc1", "note": "[GSK993273]", "%Inh": 11},
      {"smiles": "Cn1ccc2ncnc(Oc3ccc(NC(=O)Nc4cccc(C(F)(F)F)c4)c(Cl)c3)c21", "%Inh": 0},
      {"smiles": "O=C(Nc1n[nH]c2cc(-c3ccco3)ccc12)C1CC1", "note": "[SB-737447]", "%Inh": 3},
      {"smiles": "Cc1ccc(C(=O)Nc2ccc(Oc3ccc4nc(NC(=O)C5CC5)cn4c3)c(F)c2)c(=O)n1-c1ccccc1", "%Inh": 0},
      {"smiles": "Cc1n[nH]c2cc(Nc3ccnc(Nc4cccc(CN5CCOCC5)c4)n3)ccc12", "note": "[GW682569]", "%Inh": 0},
      {"smiles": "Cn1ccc2ncnc(Oc3ccc(NC(=O)Nc4cnn(C(C)(C)C)c4)c(Cl)c3)c21", "%Inh": 0},
      {"smiles": "Cn1ccc2ncnc(Oc3ccc(NC(=O)Nc4cccc(C(F)(F)F)c4)c(F)c3)c21", "%Inh": 0},
      {"smiles": "Cl.Cl.NC[C@H](CC1CCCCC1)NC(=O)c1ccc(-c2ccnc3[nH]ccc23)s1", "note": "[GSK1581428]", "%Inh": 55},
      {"smiles": "COc1cccc(C2=C(Nc3cccc(Cl)c3)C(=O)NC2=O)c1", "note": "[SB-341556]", "%Inh": 0},
      {"smiles": "C[C@@H](Oc1cc(-n2cnc3cc(-c4cnn(C)c4)ccc32)sc1C(N)=O)c1ccccc1Cl", "note": "[GSK580432]", "%Inh": 14},
      {"smiles": "Cc1ccc2c(-c3ccnc(Nc4ccc(C(F)(F)F)cc4)n3)cnn2n1", "note": "[GW819776]", "%Inh": 0},
      {"smiles": "CCn1c(-c2nonc2N)nc2cncc(Br)c21", "note": "[SB-738004]", "%Inh": 0},
      {"smiles": "CCN1CCN(CCCC(=O)Nc2n[nH]c3nc(-c4ccc(O)cc4)c(Br)cc23)CC1", "note": "[SB-731579]", "%Inh": 60},
      {"smiles": "CN1CCN(CCCNc2nccc(-c3c(-c4ccc(F)cc4)nn4cc(C(N)=O)ccc34)n2)CC1", "note": "[GW622475]", "%Inh": 0},
      {"smiles": "COC(=O)c1cccc(NC(=O)NC2CCN(c3ccnc(NCc4ccc(F)cc4)n3)CC2)c1", "note": "[GSK1379860]", "%Inh": 0},
      {"smiles": "CC(=O)c1c(-c2ccncc2)[nH]c(-c2ccncc2)c1C", "note": "[GW493036]", "%Inh": 0},
      {"smiles": "CN1CCN(CCNc2nc3cc(Oc4ccc(NC(=O)Nc5cc(C(F)(F)F)ccc5F)cc4)ccc3[nH]2)CC1.Cl.Cl", "note": "[GW768504]", "%Inh": 0},
      {"smiles": "COc1cc2ncn(-c3cc(OCC4CCCCC4)c(C(N)=O)s3)c2cc1OC", "note": "[GSK204559]", "%Inh": 0},
      {"smiles": "O=C(NCC1CC1)c1ccc(-c2cc(C(=O)NC3CC3)ccc2F)cc1", "note": "[GW810445]", "%Inh": 0},
      {"smiles": "CS(=O)c1ccc(-c2coc3ccc(-c4n[nH]c(=O)o4)cc23)cc1", "note": "(stereo not shown)", "%Inh": 5},
      {"smiles": "Cc1ccn2nc(-c3ccc(F)cc3)c(-c3ccncc3)c2c1.Cl", "note": "[GW457859]", "%Inh": 0},
      {"smiles": "Cc1ccc(CC(=O)N2CCc3cc(-c4cn(C)c5ncnc(N)c45)ccc32)cc1", "note": "[GSK2634758]", "%Inh": 35},
      {"smiles": "CCOC(=O)N1CCC(n2cnc(-c3ccc(F)cc3)c2-c2ccnc(N)n2)CC1", "note": "[SB-219952]", "%Inh": 0}
    ]}
  ]
}
